13 compounds from PubChem BioAssay (NCI) can be followed below.

Among the test systems are SK-MEL-2 melanoma; EKVX NSCLC; SN12C renal; UO-31 renal; TK-10 renal; ACHN renal; CAKI-1 renal; A498 renal; CCRF-CEM leukemia; MOLT-4 leukemia.
Holding throughout (assay): NCI-60 one-dose screen, 48 h (100 = growth as untreated, 0 = no growth, -100 = all killed)
Conditions in all cases: 10 µM unless noted

About 83,000 compounds went through this panel and 20% of them were active in at least one assay; those are over-represented in the sample as a whole.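 48-hour exposure, single concentration, 96-well plates; percent growth endpoint where 0 means no net growth. Active: below 10.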 Values without a mark were called inactive. Activity calls are given as the source filed them.

For `C#CCC(C)(O)/C=C/C1=C(C)CCCC1(C)C` (stereo not given), the growth is 97.4% with SK-MEL-2 melanoma; 95.8% in the experiment on EKVX NSCLC; 99.2% with SN12C renal; 91.3% in the experiment with UO-31 renal; 96.7% in the experiment with TK-10 renal; 97.3% with ACHN renal. The values for the growth in the experiment on CAKI-1 renal, in the experiment on A498 renal and with CCRF-CEM leukemia were 92.4%, 91.3% and 101%, respectively.

Take `CC/C(=N/NC(N)=O)c1ccccc1`: the growth in the experiment on SK-MEL-2 melanoma is 115%; in the experiment on EKVX NSCLC, 91.5%; with SN12C renal, 106%; with UO-31 renal it was 86.4%; with TK-10 renal, 105%; in the experiment with ACHN renal, 108%. Moreover, the results for the growth with CAKI-1 renal, with A498 renal and in the experiment with CCRF-CEM leukemia were 94.7%, 105% and 94.2%, respectively.

Turning to `COc1ccc(-c2c(-c3nc4ccc(N5CCOCC5)cc4[nH]3)[nH]c(C)c2C(C)=O)cc1`, the growth was 77.1% in the experiment with SK-MEL-2 melanoma; 42.1% with EKVX NSCLC; 52.6% in the experiment with SN12C renal; 13.8% in the experiment with UO-31 renal; -4.3% (active) with TK-10 renal; 34.2% in the experiment on ACHN renal. For the same compound, the growth with CAKI-1 renal is 16.9%; in the experiment with A498 renal, 27.2%; with CCRF-CEM leukemia it was 43.4%.

With `C[Si](C)(C)Cc1ccccc1`, the growth in the experiment with SK-MEL-2 melanoma is 163%; with EKVX NSCLC, 110%; in the experiment with SN12C renal it was 108%; in the experiment with UO-31 renal, 95.9%; with TK-10 renal it was 122%; with ACHN renal, 106%. The results for the growth in the experiment on CAKI-1 renal, in the experiment with A498 renal and with CCRF-CEM leukemia were 98.5%, 164% and -49.7% (active), respectively.

For the compound `N=c1ccc2nc3c(cc(N)c4ccccc43)oc-2c1`, the growth was -36.1% (active) with SK-MEL-2 melanoma; -33.9% (active) in the experiment on EKVX NSCLC; -95.2% (active) with SN12C renal; -78.7% (active) with UO-31 renal; -29.7% (active) in the experiment on TK-10 renal; -94.4% (active) in the experiment on ACHN renal. Further, the growth in the experiment with CAKI-1 renal is -60% (active); in the experiment on A498 renal, -21.4% (active); in the experiment with CCRF-CEM leukemia, -24.9% (active).

In the case of `COC(=O)[C@]12CC[C@@H](C)[C@H](C)[C@@H]1C1=CC[C@@H]3[C@@]4(C)C[C@@H](OC(C)=O)[C@H](OC(C)=O)[C@@](C)(COC(C)=O)[C@@H]4[C@H](O)C[C@@]3(C)[C@]1(C)CC2`, the growth was -2.42% (active) in the experiment with SK-MEL-2 melanoma; 10.7% in the experiment on EKVX NSCLC; 11% in the experiment with SN12C renal; 10.9% in the experiment on UO-31 renal; -1.29% (active) in the experiment with TK-10 renal; 11.8% in the experiment on ACHN renal. Also, the growth in the experiment with CAKI-1 renal was 11.6%; with A498 renal it was 5.15% (active); in the experiment with CCRF-CEM leukemia, 12%.

Turning to `CC(=O)Cc1nsc(NC(=O)c2ccoc2COc2ccccc2)n1`, the growth with SK-MEL-2 melanoma was 107%; with EKVX NSCLC, 91.1%; with SN12C renal, 90.2%; in the experiment on UO-31 renal it was 77.1%; with TK-10 renal, 107%; with ACHN renal, 99.7%. The growth is 99.8% in the experiment with CAKI-1 renal, 97.4% with A498 renal, 93.2% in the experiment with CCRF-CEM leukemia and 106% with MOLT-4 leukemia.

With `CN(C)c1cccc2[nH]c(-c3[nH]ncc3Nc3ccnc(N)n3)nc12`, the growth in the experiment on SK-MEL-2 melanoma was -60.4% (active); with EKVX NSCLC, -17% (active); with SN12C renal, -7.45% (active); in the experiment on UO-31 renal, -9.8% (active); in the experiment with TK-10 renal it was -30.1% (active); with ACHN renal, -1.92% (active). Moreover, the growth with CAKI-1 renal is -45.9% (active); with A498 renal it was -79.4% (active); in the experiment with CCRF-CEM leukemia it was 1.73% (active).

With `Nc1c(C(=O)Nc2cccc3ccccc23)sc2nc3c(cc12)CCCC3`, the growth was 51.5% in the experiment with SK-MEL-2 melanoma; 66.4% with EKVX NSCLC; 34.3% in the experiment with SN12C renal; 42% in the experiment with UO-31 renal; 60.6% in the experiment with TK-10 renal; 44.7% in the experiment on ACHN renal. Further, the growth in the experiment on CAKI-1 renal is 44.9%; in the experiment with A498 renal, 0.0449% (active).

`Cc1ccc(N(CC(=O)Nc2ccc(S(=O)(=O)NC3CCN(C)CC3)cc2)S(=O)(=O)c2ccc(Cl)cc2)cc1`: the growth in the experiment with SK-MEL-2 melanoma was 104%; with EKVX NSCLC it was 99.4%; in the experiment on SN12C renal it was 85%; in the experiment on UO-31 renal it was 83.3%; in the experiment with TK-10 renal, 105%; in the experiment with ACHN renal, 96.6%. Besides, the growth is 89% with CAKI-1 renal, 84.6% in the experiment on A498 renal, 20.9% in the experiment with CCRF-CEM leukemia and 70.5% in the experiment with MOLT-4 leukemia.

For `NC(N)=N/N=C/c1ccc(-c2ccc(-c3ccc(Cl)cn3)s2)cc1`, the growth with SK-MEL-2 melanoma is 109%; in the experiment on EKVX NSCLC it was 98.9%; in the experiment with SN12C renal, 89.8%; in the experiment on UO-31 renal, 78%; in the experiment on TK-10 renal it was 112%; in the experiment on ACHN renal, 92.2%. Besides, the growth in the experiment with CAKI-1 renal is 81.5%; with A498 renal, 88.8%; in the experiment with CCRF-CEM leukemia, 29.7%.

In the case of `Clc1ccc2[nH]cc(-c3nc(-c4c[nH]c5ncccc45)cs3)c2c1`, the growth is 48.1% in the experiment with SK-MEL-2 melanoma; 42.7% with EKVX NSCLC; 56.7% in the experiment on SN12C renal; 22.2% in the experiment on UO-31 renal; 46.1% in the experiment with TK-10 renal; 25.9% in the experiment on ACHN renal. Further, the growth is 17.1% in the experiment with CAKI-1 renal, 60.2% with A498 renal, 31.2% in the experiment on CCRF-CEM leukemia and 16.1% with MOLT-4 leukemia.

As to `Oc1ccc(Nc2ccccc2)cc1`, the growth in the experiment with SK-MEL-2 melanoma was 125%; in the experiment with EKVX NSCLC it was 81.6%; in the experiment on SN12C renal it was 90.3%; in the experiment on UO-31 renal, 68.4%; in the experiment on TK-10 renal it was 117%; with ACHN renal it was 46.9%. For the same compound, the growth is 65.4% in the experiment on CAKI-1 renal, 87.4% in the experiment with A498 renal, 0.482% (active) in the experiment with CCRF-CEM leukemia and 88.6% with MOLT-4 leukemia.
